Legend:
Experiment in all cases: DAPPL (digital affinity profiling via proximity ligation, sequencing); 10 mM Tris-HCl pH 7.5, 50 mM NaCl, 1 mM DTT, 4% glycerol, room temperature, 30 min; GST-TFs on glutathione beads, 16-mer random dsDNA library, 0.1% formaldehyde crosslink after washing; high values mean tight binding
Conditions in all cases: protein: recombinant; tags: N-terminal GST; dsDNA, one strand shown
FEV = target: T1, FEV (Homo sapiens, UniProt Q99581 1-238)
T1 sequence: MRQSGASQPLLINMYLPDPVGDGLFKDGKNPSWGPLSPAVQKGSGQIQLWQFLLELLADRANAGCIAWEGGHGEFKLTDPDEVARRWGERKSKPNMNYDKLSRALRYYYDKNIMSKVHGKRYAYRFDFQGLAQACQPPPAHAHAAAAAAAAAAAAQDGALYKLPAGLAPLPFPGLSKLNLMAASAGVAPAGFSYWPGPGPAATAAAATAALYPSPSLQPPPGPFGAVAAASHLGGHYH
Procedure, shortened: (§1)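 After expression in yeast as GST fusions, human transcription factors were bound to glutathione beads, DNA-barcoded and mixed with a tag-only sample. The pools were incubated with 200 nmole of a 16-mer random double-stranded DNA library in Tris/NaCl/DTT/glycerol buffer (30 min, room temperature), washed and crosslinked with 0.1% formaldehyde. Proximity ligation with BsaI/T4 ligase ran for 1 h at 37 °C, before PCR amplification and sequencing on an Illumina NextSeq500. Binding signal is a hexamer's read frequency for a factor divided by its frequency for the tag-only sample.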

ETV5 = ETV5 (Homo sapiens, UniProt P41161 1-510)
ETV5, sequence (P41161 whole entry): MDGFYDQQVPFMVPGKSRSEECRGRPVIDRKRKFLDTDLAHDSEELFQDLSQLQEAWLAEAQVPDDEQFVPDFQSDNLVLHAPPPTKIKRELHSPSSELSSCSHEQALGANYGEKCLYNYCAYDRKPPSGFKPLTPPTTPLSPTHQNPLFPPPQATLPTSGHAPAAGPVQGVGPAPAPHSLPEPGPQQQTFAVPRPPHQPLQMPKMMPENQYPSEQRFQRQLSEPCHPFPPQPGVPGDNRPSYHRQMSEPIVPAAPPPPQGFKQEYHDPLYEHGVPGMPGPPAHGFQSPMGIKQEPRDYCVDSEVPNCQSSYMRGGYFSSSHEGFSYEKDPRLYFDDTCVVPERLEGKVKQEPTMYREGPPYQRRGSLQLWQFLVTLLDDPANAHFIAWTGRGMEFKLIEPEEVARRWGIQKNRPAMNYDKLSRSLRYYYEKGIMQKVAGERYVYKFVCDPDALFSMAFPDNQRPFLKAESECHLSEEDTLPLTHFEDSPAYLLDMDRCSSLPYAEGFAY
Procedure, shortened: as §1

SPIC = target: T2, SPIC (Homo sapiens, UniProt Q8N5J4 1-248)
T2 sequence: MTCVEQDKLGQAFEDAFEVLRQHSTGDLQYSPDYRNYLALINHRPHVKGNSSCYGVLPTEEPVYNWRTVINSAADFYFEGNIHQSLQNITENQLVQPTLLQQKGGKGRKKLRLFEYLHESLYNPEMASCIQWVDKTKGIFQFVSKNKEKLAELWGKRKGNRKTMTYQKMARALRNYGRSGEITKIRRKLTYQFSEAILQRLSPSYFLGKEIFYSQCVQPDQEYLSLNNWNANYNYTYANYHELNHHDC
Procedure, shortened: as §1

ELF4 = ELF4 (Homo sapiens, UniProt Q99607 1-663)
ELF4, sequence (Q99607 whole entry): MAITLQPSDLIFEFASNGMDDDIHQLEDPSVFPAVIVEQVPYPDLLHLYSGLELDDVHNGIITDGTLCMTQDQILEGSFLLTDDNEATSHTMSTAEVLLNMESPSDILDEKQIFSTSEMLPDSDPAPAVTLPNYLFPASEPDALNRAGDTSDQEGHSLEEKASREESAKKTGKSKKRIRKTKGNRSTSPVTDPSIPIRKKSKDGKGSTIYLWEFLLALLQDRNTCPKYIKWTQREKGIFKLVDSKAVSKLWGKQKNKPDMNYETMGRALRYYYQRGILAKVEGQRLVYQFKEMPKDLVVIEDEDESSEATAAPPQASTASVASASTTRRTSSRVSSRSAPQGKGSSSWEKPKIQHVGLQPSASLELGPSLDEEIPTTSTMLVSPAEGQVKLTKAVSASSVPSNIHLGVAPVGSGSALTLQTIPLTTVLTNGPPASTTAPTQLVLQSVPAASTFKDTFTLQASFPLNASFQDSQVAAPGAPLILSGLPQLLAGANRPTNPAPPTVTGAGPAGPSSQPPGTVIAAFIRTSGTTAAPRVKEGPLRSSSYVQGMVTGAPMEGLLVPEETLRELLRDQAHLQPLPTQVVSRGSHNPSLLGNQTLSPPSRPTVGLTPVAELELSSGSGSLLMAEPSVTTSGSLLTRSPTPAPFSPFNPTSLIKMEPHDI
Procedure, shortened: as §1

ELK4 = target: T3, ELK4 (Homo sapiens, UniProt P28324-2 1-405)
T3 sequence: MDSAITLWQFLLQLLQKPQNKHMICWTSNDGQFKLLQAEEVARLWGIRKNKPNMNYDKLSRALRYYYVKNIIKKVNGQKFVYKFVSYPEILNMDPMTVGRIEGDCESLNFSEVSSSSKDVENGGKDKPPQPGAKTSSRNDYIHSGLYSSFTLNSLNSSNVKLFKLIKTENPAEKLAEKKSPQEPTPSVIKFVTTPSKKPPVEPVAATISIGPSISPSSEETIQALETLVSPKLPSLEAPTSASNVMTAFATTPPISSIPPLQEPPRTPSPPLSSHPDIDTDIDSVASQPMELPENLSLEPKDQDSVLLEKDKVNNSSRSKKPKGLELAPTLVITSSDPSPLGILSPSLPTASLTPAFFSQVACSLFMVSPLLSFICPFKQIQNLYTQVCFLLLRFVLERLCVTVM
Procedure, shortened: as §1

ETV2 = target: T4, ETV2 (Homo sapiens, UniProt O00321 1-342)
T4 sequence: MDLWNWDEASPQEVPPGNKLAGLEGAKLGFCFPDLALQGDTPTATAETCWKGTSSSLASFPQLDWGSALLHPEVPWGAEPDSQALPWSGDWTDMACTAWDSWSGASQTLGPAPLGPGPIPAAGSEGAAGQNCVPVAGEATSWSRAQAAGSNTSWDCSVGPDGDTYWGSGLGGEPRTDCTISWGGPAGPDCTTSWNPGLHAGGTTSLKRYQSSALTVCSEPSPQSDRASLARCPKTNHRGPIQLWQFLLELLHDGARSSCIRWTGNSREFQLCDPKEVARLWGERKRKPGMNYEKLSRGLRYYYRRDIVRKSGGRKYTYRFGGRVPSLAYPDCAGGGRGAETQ
Procedure, shortened: as §1

ELF3 = target: T5, ELF3 (Homo sapiens, UniProt P78545 1-371)
T5 sequence: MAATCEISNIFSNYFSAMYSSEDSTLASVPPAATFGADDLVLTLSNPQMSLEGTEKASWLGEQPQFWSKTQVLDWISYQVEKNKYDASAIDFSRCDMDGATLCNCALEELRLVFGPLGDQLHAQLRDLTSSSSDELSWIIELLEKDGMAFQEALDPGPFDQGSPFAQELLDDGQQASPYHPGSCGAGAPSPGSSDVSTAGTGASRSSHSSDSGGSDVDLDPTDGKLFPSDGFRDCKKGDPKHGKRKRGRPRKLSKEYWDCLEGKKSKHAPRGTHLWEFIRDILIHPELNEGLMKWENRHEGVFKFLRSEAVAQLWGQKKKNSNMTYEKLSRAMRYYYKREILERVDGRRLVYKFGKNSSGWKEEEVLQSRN
Procedure, shortened: as §1

ETV1 = ETV1 (Homo sapiens, UniProt P50549 1-477)
ETV1, sequence (P50549 whole entry): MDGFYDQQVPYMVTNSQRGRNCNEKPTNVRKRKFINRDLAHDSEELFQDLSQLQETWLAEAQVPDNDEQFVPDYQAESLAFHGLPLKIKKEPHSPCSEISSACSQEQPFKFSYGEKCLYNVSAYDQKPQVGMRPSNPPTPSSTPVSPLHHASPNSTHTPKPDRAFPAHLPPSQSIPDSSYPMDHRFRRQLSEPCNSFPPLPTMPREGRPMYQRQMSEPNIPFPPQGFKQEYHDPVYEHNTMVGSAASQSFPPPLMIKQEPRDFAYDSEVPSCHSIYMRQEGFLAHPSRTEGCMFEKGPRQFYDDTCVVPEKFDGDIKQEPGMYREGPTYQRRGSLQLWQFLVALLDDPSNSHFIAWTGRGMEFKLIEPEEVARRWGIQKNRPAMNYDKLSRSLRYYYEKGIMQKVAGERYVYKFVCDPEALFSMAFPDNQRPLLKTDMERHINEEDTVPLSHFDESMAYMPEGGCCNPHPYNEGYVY
Procedure, shortened: as §1

ERF = target: T6, ERF (Homo sapiens, UniProt P50548 1-548)
T6 sequence: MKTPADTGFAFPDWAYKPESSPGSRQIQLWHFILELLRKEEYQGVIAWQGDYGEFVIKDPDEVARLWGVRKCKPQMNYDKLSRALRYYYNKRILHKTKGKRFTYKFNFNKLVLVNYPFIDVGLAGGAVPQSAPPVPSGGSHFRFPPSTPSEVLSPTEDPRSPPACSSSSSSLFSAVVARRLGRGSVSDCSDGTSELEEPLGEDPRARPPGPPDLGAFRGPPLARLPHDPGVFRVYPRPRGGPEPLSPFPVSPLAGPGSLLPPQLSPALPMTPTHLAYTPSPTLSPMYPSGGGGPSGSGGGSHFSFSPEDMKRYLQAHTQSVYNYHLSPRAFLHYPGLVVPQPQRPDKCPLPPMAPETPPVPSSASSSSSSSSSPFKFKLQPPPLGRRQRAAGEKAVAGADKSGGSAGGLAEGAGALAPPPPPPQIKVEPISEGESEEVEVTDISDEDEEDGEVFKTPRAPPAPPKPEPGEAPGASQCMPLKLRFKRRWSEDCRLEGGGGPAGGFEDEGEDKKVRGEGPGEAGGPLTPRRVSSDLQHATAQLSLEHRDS
Procedure, shortened: as §1

ETV3L = target: T7, ETV3L (Homo sapiens, UniProt Q6ZN32 1-361)
T7 sequence: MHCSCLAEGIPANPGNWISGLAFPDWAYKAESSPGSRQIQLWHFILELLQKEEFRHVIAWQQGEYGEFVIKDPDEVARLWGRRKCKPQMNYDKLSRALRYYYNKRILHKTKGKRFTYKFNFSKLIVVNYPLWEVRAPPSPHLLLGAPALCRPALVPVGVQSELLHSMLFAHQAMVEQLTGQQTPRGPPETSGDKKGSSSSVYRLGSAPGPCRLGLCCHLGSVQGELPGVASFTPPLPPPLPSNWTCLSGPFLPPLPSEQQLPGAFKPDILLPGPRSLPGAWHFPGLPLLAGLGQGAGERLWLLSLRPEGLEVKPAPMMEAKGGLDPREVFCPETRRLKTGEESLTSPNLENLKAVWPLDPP
Procedure, shortened: as §1

SPDEF = target: T8, SPDEF (Homo sapiens, UniProt O95238 1-335)
T8 sequence: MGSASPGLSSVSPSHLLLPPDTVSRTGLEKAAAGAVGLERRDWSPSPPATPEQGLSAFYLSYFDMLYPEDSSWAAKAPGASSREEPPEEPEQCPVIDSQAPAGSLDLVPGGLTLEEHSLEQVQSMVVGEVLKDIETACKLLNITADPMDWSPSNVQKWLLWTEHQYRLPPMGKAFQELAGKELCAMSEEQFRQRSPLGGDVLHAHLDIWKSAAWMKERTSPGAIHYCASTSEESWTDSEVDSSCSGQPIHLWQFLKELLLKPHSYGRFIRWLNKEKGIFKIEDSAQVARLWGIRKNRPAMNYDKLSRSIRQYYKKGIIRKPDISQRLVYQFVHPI
Procedure, shortened: as §1

ELF5 = target: T9, ELF5 (Homo sapiens, UniProt Q9UKW6-2 1-255)
T9 sequence: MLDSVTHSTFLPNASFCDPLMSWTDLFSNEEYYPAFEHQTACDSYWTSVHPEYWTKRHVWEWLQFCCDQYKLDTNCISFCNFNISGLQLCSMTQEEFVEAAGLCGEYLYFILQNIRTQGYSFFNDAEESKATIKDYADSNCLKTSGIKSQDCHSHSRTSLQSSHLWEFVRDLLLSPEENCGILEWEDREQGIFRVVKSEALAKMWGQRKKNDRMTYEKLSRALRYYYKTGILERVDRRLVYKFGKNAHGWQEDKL
Procedure, shortened: as §1

ETV6 = ETV6 (Homo sapiens, UniProt P41212 1-452)
ETV6, sequence (P41212 whole entry): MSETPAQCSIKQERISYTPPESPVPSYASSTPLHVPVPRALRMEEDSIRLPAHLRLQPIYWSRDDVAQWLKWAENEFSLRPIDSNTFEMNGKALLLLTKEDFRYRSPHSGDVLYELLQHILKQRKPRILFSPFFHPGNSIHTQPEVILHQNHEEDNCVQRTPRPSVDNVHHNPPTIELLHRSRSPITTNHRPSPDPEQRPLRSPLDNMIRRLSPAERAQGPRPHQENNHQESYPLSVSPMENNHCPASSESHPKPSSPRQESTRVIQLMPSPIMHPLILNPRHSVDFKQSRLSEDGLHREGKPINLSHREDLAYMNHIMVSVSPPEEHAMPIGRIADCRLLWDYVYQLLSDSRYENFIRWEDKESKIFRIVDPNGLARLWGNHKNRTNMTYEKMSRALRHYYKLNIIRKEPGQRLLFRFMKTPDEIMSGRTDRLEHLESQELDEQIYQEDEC
Procedure, shortened: as §1

ETS2 = target: T10, ETS2 (Homo sapiens, UniProt P15036 1-469)
T10 sequence: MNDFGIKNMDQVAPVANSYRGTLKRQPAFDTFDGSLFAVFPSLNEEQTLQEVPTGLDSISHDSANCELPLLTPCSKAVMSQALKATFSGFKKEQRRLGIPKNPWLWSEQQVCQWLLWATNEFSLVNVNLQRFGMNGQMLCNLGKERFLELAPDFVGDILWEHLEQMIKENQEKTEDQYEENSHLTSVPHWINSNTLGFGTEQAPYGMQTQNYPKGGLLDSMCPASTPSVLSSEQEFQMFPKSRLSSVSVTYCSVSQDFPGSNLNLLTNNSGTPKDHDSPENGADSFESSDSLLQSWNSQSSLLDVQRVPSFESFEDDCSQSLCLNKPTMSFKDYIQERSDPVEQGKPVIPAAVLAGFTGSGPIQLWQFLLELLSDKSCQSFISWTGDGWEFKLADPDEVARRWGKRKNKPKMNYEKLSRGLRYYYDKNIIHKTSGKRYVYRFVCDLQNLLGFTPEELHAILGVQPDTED
Procedure, shortened: as §1

ETV7 = target: T11, ETV7 (Homo sapiens, UniProt Q9Y603 1-341)
T11 sequence: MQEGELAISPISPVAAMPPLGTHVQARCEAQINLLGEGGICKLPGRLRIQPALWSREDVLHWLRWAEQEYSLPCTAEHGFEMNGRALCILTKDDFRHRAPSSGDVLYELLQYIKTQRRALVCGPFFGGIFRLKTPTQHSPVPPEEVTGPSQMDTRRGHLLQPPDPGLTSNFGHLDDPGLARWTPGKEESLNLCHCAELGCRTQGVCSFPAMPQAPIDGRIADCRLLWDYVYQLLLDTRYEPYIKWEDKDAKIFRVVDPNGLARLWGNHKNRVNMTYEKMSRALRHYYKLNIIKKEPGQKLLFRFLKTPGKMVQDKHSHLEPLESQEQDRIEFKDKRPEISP
Procedure, shortened: as §1

ETV3 = target: T12, ETV3 (Homo sapiens, UniProt P41162-2 1-143)
T12 sequence: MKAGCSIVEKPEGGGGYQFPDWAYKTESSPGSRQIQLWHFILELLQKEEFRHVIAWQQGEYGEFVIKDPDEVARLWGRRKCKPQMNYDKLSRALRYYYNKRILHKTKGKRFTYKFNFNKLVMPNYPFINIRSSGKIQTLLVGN
Procedure, shortened: as §1

Row | Sequence | binding signal (FEV) | binding signal (ETV5) | binding signal (SPIC) | binding signal (ELF4) | binding signal (ELK4) | binding signal (ETV2) | binding signal (ELF3) | binding signal (ETV1) | binding signal (ERF) | binding signal (ETV3L) | binding signal (SPDEF) | binding signal (ELF5) | binding signal (ETV6) | binding signal (ETS2) | binding signal (ETV7) | binding signal (ETV3)
1 | CTACAG | 1.04 fold enrichment (6-mer frequency, TF over GST control) | 1.07 fold enrichment (6-mer frequency, TF over GST control) | 1.04 fold enrichment (6-mer frequency, TF over GST control) | 1.02 fold enrichment (6-mer frequency, TF over GST control) | 1.07 fold enrichment (6-mer frequency, TF over GST control) | 1.02 fold enrichment (6-mer frequency, TF over GST control) | 1 fold enrichment (6-mer frequency, TF over GST control) | 1.06 fold enrichment (6-mer frequency, TF over GST control) | 1.01 fold enrichment (6-mer frequency, TF over GST control) | 1.13 fold enrichment (6-mer frequency, TF over GST control) | 1.09 fold enrichment (6-mer frequency, TF over GST control) | 1.08 fold enrichment (6-mer frequency, TF over GST control) | 1.03 fold enrichment (6-mer frequency, TF over GST control) | – | – | –
2 | CGCCAA | 1.05 fold enrichment (6-mer frequency, TF over GST control) | 1.02 fold enrichment (6-mer frequency, TF over GST control) | 1.11 fold enrichment (6-mer frequency, TF over GST control) | 1.09 fold enrichment (6-mer frequency, TF over GST control) | 1.04 fold enrichment (6-mer frequency, TF over GST control) | 1.03 fold enrichment (6-mer frequency, TF over GST control) | 1.12 fold enrichment (6-mer frequency, TF over GST control) | – | 1.07 fold enrichment (6-mer frequency, TF over GST control) | – | – | – | 1.03 fold enrichment (6-mer frequency, TF over GST control) | 1.04 fold enrichment (6-mer frequency, TF over GST control) | 1.01 fold enrichment (6-mer frequency, TF over GST control) | 1.04 fold enrichment (6-mer frequency, TF over GST control)
